ChEMBL document CHEMBL5308504, “Tm Shift (DSF) assay results for EUbOPEN Chemogenomics Library” (2023)
Values joined by “and” are separate entries in the source; they are usually repeats but may differ in a detail not shown here. Identical values can stand only once. Numbered stars: 1 amine (or outer) side, 2 acyl side, 3 side chain; on linkers, the order of the positions; unused ones are H or OH. Bridge positions count the residues as written; N and C are the ends. Square brackets hold non-standard residues; d marks the D form. Peptide text beside a SMILES is read from it. I, II: the chains in the order shown. Hexamethylenediamine = C(CCCN[*:2])CCN[*:1]; Dip = N[C@H](C(=O)O)C(c1ccccc1)c1ccccc1; Chg = N[C@H](C(=O)O)C1CCCCC1; NMeA = CN[C@@H](C)C(=O)O

Experiments:
[1] = biological target: Bromodomain-containing protein 4 (Homo sapiens) (UniProt O60885); settings: Compound concentration 20.0 uM, Protein concentration 2.0 uM, Result type QC Liability
[2] = biological target: T1, Transcription intermediary factor 1-alpha (Homo sapiens) (UniProt O15164); settings: Compound concentration 20.0 uM, Protein concentration 2.0 uM, Result type QC Liability
T1 sequence (whole entry): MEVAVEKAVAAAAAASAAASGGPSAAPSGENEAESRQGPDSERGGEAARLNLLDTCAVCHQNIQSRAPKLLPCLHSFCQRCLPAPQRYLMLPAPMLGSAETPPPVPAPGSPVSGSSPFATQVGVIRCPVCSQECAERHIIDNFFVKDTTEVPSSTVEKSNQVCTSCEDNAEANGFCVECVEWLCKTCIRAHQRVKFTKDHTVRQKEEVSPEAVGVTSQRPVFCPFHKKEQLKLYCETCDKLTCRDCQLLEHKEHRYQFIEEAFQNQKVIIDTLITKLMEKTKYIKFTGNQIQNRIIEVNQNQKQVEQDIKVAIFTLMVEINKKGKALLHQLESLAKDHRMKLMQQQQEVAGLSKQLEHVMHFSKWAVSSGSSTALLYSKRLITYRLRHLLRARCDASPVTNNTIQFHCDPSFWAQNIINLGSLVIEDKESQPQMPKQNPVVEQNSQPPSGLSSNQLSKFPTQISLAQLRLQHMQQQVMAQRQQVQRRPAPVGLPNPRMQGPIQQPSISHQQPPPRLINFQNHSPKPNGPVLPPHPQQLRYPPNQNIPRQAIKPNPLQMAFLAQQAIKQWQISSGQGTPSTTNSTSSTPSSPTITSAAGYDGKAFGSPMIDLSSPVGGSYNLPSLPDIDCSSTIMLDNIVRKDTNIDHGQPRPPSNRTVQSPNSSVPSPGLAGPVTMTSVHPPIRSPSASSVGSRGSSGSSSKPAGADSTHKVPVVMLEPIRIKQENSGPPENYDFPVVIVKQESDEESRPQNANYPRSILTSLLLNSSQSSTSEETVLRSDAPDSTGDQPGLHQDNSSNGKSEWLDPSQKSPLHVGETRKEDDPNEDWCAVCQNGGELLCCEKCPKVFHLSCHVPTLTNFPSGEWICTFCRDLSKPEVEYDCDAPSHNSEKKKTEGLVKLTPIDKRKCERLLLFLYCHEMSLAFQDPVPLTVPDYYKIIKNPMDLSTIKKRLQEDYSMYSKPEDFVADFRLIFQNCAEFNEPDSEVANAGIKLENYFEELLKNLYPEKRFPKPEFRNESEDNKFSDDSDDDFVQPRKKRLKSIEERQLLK

SMILES	ΔTm [1]	ΔTm [2]
CCN(CC)C(=O)C1CN2CCc3cc(OC)c(OC)cc3C2CC1OC(C)=O (centres undefined)	-0.18 °C	0.29 °C
CC(C)c1cnc(NC(=O)Cc2ccccc2)s1	-1.14 °C	-1.45 °C
COc1ccccc1N1CCN(c2ncnc3c2cnn3-c2ccccc2)CC1	0.01 °C	0.1 °C
Oc1c(CN2CCCC2)cc(COCc2ccccc2)c2cccnc12	-2.69 °C	-4.08 °C
O=C(NC[C@@H]1[C@H]2CN(C(=O)OCc3cc(C(F)(F)F)cc(C(F)(F)F)c3)C[C@@H]12)c1ccc2[nH]nnc2c1	2.07 °C	1.3 °C
CC(=O)N1CCC(c2ccc(C(=O)NC3=NCCN3)cc2C(F)(F)F)CC1	-0.26 °C	0.31 °C
CNC(=O)c1nnc(NC(=O)C2CC2)cc1Nc1cccc(-c2ncn(C)n2)c1OC	-2.45 °C	-4.06 °C
C[C@H](CCOc1cccc(CC(=O)O)c1)N(Cc1cccc(C(F)(F)F)c1Cl)CC(c1ccccc1)c1ccccc1	-6.66 °C	-0.56 °C
CCCCC[C@H](O)/C=C/[C@H]1[C@H](O)CC(=O)[C@@H]1CCCCCCC(=O)O	-1.54 °C	0.28 °C
Cc1cc(-c2cc3ncccc3c(OC[C@H]3CCCNC3)n2)ccc1N(C)C	-2.56 °C	-2.49 °C
CCc1nc(-c2cccc(C)c2)c(-c2ccnc(NC(=O)c3ccccc3)c2)s1	-1.99 °C	-1.26 °C
CCCCC(C)(O)C/C=C/[C@H]1[C@H](O)CC(=O)[C@@H]1CCCCCCC(=O)O (some centres undefined)	-1.42 °C	-0.79 °C
COCCN(C)c1ccc(NC(=O)/C=C(\C)c2ccc3ccccc3c2)c(C(=O)O)c1	-1.96 °C	-0.91 °C
CN[C@@H](C)C(=O)N[C@H](C(=O)N1CCC[C@H]1C(=O)N[C@H](C(=O)NCCCCCCNC(=O)[C@@H](NC(=O)[C@@H]1CCCN1C(=O)[C@@H](NC(=O)[C@H](C)NC)C1CCCCC1)C(c1ccccc1)c1ccccc1)C(c1ccccc1)c1ccccc1)C1CCCCC1 (I: H-[NMeA][Chg]P[Dip] / II: H-[NMeA][Chg]P[Dip]; linker I:C-II:C via Hexamethylenediamine)	-4.77 °C	-4.59 °C
Fc1ccc(-c2c3cccc(C(F)(F)F)c3nn2Cc2ccc(F)cc2Cl)cc1	-3.53 °C	-1.16 °C
Cn1cncc1-c1cn(-c2cccc(C(=O)Nc3cccc(C(F)(F)F)c3)c2)nn1	-2.66 °C	-0.32 °C
Cc1cccc(-c2[nH]c(CNc3ccccc3F)nc2-c2ccc3ncnn3c2)n1	-1.53 °C	-2.12 °C
CN1CCN(c2ccc(Nc3ncc4cc5n(c4n3)C3(CCCCC3)CNC5=O)nc2)CC1	-0.66 °C	-0.72 °C
COC[C@@H](C)N[C@H]1CC[C@H](Nc2cc(-c3cccc(NCC4(C#N)CCOCC4)n3)c(Cl)cn2)CC1	-0.6 °C	-3.05 °C
CN(C)C/C=C/C(=O)Nc1cc2c(Nc3ccc(F)c(Cl)c3)ncnc2cc1OC[C@@H]1CCCO1	-0.58 °C	-0.17 °C
O=C(O)c1cc2cc(Cc3cccnc3)ccc2o1	-1.5 °C	-0.74 °C

SMILES	ΔTm [1]	ΔTm [2]
O=C1Nc2nc(-c3c(O)cccc3OCC3CC3)cc([C@@H]3CCCNC3)c2CO1	-0.38 °C	0.45 °C
CN(C)C(=O)Cn1cc(-c2ccc(-c3nnc4ccccn34)cc2)cn1	-1.96 °C	0.35 °C
Cc1cc(=O)oc2cc(NC(=O)[C@H](Cc3ccc(I)cc3)NC(=O)[C@H]3N[C@@H]4CC[C@H]3C4)ccc12	-0.26 °C	0.3 °C
CN(CC(=O)Nc1ccc(F)c(F)c1F)C(=O)c1ccc2c(c1)OCCO2	-2.94 °C	-2.59 °C
COc1cc(-c2cn(C)c(=O)c3cnccc23)cc(OC)c1CN(C)C	-0.83 °C	0.37 °C
CC(=O)N1CCN([C@H]2CCC[C@@H](NC(=O)c3cc4c(F)ccc(C)c4[nH]3)C2)CC1	-1.7 °C	-1.5 °C
O=C(O)CCCCN(CCc1cc(F)ccc1OCc1ccc(-c2ccc(C(F)(F)F)cc2)cc1)Cc1ccc(C(=O)O)cc1	0.73 °C	-0.3 °C
CCCCc1c(-c2ccccc2)nc(N)nc1-c1ccc(OCc2ccccc2)c(F)c1F	-11.4 °C	-1.94 °C
N#CC[C@H](C1CCCC1)n1cc(-c2ncnc3[nH]ccc23)cn1	-0.65 °C	-1.72 °C
O=C(Cc1ccccc1[N+](=O)[O-])Nc1ccc(-c2ccc(C(O)(C(F)(F)F)C(F)(F)F)cc2F)cc1	-0.72 °C	0.45 °C
CN(C)[C@H]1CC[C@H](Nc2ncc3ncnc(Nc4ccc(F)c(Cl)c4)c3n2)CC1	-0.7 °C	-1.12 °C
CC[C@H](CC(=O)O)n1c(=O)c2ncccc2n(Cc2cn(C)c3cc(C)cc(C)c23)c1=O	-1.38 °C and -3.06 °C	0.26 °C and -1.81 °C
CN(C(=O)c1ccccc1)c1ccc2c(c1)[nH]/c(=N\C(=O)c1ccc(Br)s1)n2CCC(N)=O	-2.77 °C	-1.25 °C
CN(C)CCC[C@@]1(c2ccc(F)cc2)OCc2cc(C#N)ccc21	-1.59 °C	-0.51 °C
N=C(N)Nc1cc(C2CCNCC2)cc(C(F)(F)F)c1	-0.1 °C	0.35 °C
COC(=O)c1sccc1S(=O)(=O)Nc1ccc(Nc2ccccc2)cc1OC	-3.85 °C	0.59 °C
CNC(=O)c1cccc(-c2ccc3c(N4CCOC[C@@H]4C)nc(N4CCOC[C@@H]4C)nc3n2)c1	-1.42 °C	-1.47 °C
CCn1c(CNC(=O)c2nc(Cl)cnc2N)[n+](CC)c2ccc(C(=O)N(C)CCN(C)C)cc21	-0.61 °C	0.2 °C
CC(=O)c1ccc2c(c1)/C(=C(/Nc1cccc(C#N)c1)c1ccc3c(c1)OCCO3)C(=O)N2	-1.21 °C	-2.47 °C
CNC(=O)c1c[nH]c2ccc(Nc3nccc(-c4ccccn4)n3)cc12	-1.78 °C	-0.94 °C
CC1CNCCc2c1nc1ccnn1c2N1CC(C(=O)N2CCC(C)(C)C2)C1 (centres undefined)	-3.66 °C	0.37 °C

SMILES	ΔTm [1]	ΔTm [2]
CS(=O)(=O)NC(=O)CCC/C=C\C[C@H]1C(=O)C[C@@H](O)[C@@H]1/C=C/[C@@H](O)COc1ccccc1	-2 °C	-0.45 °C
O=C1CN(c2ccccc2F)C(NCCN2CCOCC2)=C1c1nc2cc(Br)ccc2c(=O)[nH]1	-12.3 °C	0.25 °C
CSc1nc2c(c(=O)n(C)c(=O)n2C)n1C	-3.81 °C	-0.92 °C
N#C/C(=C\c1ccc(O)c(O)c1)C(=O)OCCc1cccs1	-0.61 °C	0.49 °C
CNCc1ccc(-c2cc(-c3nc(-c4ccc(S(=O)(=O)C(C)C)cc4)cnc3N)on2)cc1	-2.54 °C	-0.96 °C
Cc1c(N2CCCC2)nc2ccc(Br)cc2c1C(=O)NC[C@H](CCC(=O)O)c1ccccc1Cl	-0.88 °C and -3.16 °C	0.3 °C and -2.24 °C
CCN(C)C(=O)c1ccc2c(c1)NC(=O)/C2=C(\NC1CCN(C)CC1)c1ccccc1	0.55 °C	0.21 °C
O[C@]1(C(F)(F)F)CCCC[C@H]1Nc1ccc(F)cc1	-1.92 °C	-2.51 °C
O=C(N[C@H](Cc1ccccc1)C(=O)O)c1cccc(OCc2cccnc2)c1	-1.53 °C	-0.73 °C
COc1cc(-c2cc3ncccc3c(OC[C@H]3CNC(=O)C3)n2)cc(OC)c1OC1CCOCC1	-1.76 °C	-2.27 °C
Cc1cn(CCN2CCN(c3ccccc3-c3cc(C#N)cc(C(=O)NCCCN4CCCC4)c3)CC2)c2ccccc12	-2.78 °C	-1.92 °C
C=C1/C(=C\C=C2/CCC[C@]3(C)[C@@H]([C@H](C)CCCC(C)(C)O)CC[C@@H]23)C[C@@H](O)C[C@@H]1O	-7.29 °C	-4.59 °C
C[C@]12CC[C@@H]3c4ccc(O)cc4CC[C@H]3[C@@H]1C[C@H]1OC(=O)C[C@]12O	-11.6 °C	0.49 °C
O=C(Nc1ccc(C(O)(C(F)(F)F)C(F)(F)F)cc1)c1ccc(C(F)(F)F)cc1	-1.03 °C	-0.53 °C
Cc1cnc(Nc2ccc(C(=O)N3CCN(C)CC3)cc2)nc1N[C@@H]1CCC[C@@H]1C(N)=O	-1.32 °C	-3.2 °C
O=C(N[C@H]1CCC[C@H](CO)C1)C1CCN(c2nc3cc(Cl)c(-c4ccc(Cl)cc4)cc3o2)CC1	-3.15 °C	1.95 °C
Cc1cc(CN)cc(C)c1-c1ncn(C)c1-c1cncn1C	-1.42 °C	0.01 °C
CCOC(=O)/N=C(\N)c1ccc(OCc2cccc(COc3ccc(C(C)(C)c4ccc(OC(=O)OCC)cc4)cc3)c2)cc1	-10.4 °C	-0.45 °C
NC(=O)c1sc2nc(N3CCC(NC[C@H](O)c4ccccn4)CC3)cc(C(F)(F)F)c2c1N	-3.3 °C	-3.39 °C
Cc1nc2cccnc2n2c(-c3cc(C(C)(C)O)ncc3Cl)nnc12	-1.96 °C	-2.03 °C
